Measurements as given in PubChem BioAssay (NCATS).
Records with an inconclusive call do not appear. The source made the active and inactive calls. Calls come from the whole dose curve; as a rule, active = well fitted curve in the direction sought with a large enough effect; inconclusive = small, poorly fitted or top-dose-only effect, or another doubt; inactive = no such curve, though single readings can be large or run the other way.

Experiment: qHTS for Inhibitors of the vitamin D receptor (VDR): Hit Validation using a Texas Red Assay (AID 602201)
Conditions: VDR coregulator binding, Texas Red fluorescence polarization, agonist-bound VDR ligand-binding domain; series mostly up to 57.1 µM
Summary of the method: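 After a 2-hour room-temperature incubation, polarization of Texas-Red emission was read (Ex 595 nm/Em 615 nm). Final mix contained 7 nM Texas Red, 1.5 uM VDR-LBD and LG19078.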
Potency is the fitted concentration of half-maximal effect.

SMILES	Potency
O=C(CCCSc1ccc(Cl)cc1)Nc1cc(S(=O)(=O)N2CCOCC2)ccc1O	7.94 µM (active)
CCOc1ccc(Cl)cc1/C=C1/C(=O)ON=C1C	7.94 µM (active)
CCOc1cc(/C=C2/C(=O)ON=C2C)cc(Br)c1O	inactive
O=[N+]([O-])c1c(Nc2ccc(O)cc2)cc(Cl)c2nonc12	3.16 µM (active)
COc1ccc(C2=CC(=O)N(Nc3ccccc3)C2=O)cc1	10 µM (active)
c1ccc2c(C[n+]3csc4ccccc43)cccc2c1	10 µM (active)
Cc1nc2ccc(N=NN(C)C)cc2[nH]1	inactive
CN1CCN(C(=O)c2sc(=S)n(-c3ccccc3)c2N)CC1	inactive
Nc1c(C(=O)N2CCCCC2)sc(=S)n1-c1ccccc1	35.5 µM (active)
COc1cccc(/C=C2\C(=O)N(c3cccc(C)c3)C(=O)c3ccccc32)c1	14.1 µM (active)
Cc1oc2c(c1C(=O)c1ccc(Cl)cc1)C(=O)C(=O)c1ccccc1-2	3.98 µM (active)
CCS(=O)(=O)c1ncc(Cl)c(C(=O)N2CCN(c3cccc(Cl)c3)CC2)n1	2.82 µM (active)
Cc1ccc(NC(=O)C2=C(c3ccccc3)S(=O)(=O)CCS2(=O)=O)cc1	10 µM (active)
O=[N+]([O-])c1c(NCCCO)cc(Sc2ccc(Cl)cc2)c2nonc12	15.8 µM (active)
CSc1nnc(NC(=O)c2nc(S(=O)(=O)Cc3ccc(C)cc3)ncc2Cl)s1	inactive
CCCc1nnc(NC(=O)c2nc(S(=O)(=O)Cc3cccc(C)c3)ncc2Cl)s1	inactive
O=C(O)/C=C/C(=O)c1ccc2c(c1)NC(=O)CO2	inactive
CC(=O)Nc1cccc(C(=O)/C=C/c2ccc(C)cc2)c1	inactive
O=C(CCN1CCc2ccccc2C(O)(c2ccccc2)C1)c1ccc2c(c1)OCCO2 (stereo not given)	inactive
COCCN(CC(=O)NC1CCCCC1)C(=O)/C=C/C(=O)c1ccc(OC)cc1O	inactive

SMILES	Potency
Cc1cc(Br)cc2c1N(Cc1ccccc1OC(C)C)C(=O)C2=O	11.2 µM (active)
O=c1cc(CO)oc(C(Nc2cccc(C(F)(F)F)c2)c2ccccn2)c1O (stereo not given)	inactive
O=C(/C=C/c1ccc(Cl)c([N+](=O)[O-])c1)c1cccnc1	4.47 µM (active)
CCOC(=O)c1sc(=S)n2c1[nH]c(=O)c1ccc(C(=O)OC)cc12	10 µM (active)
c1ccc(-c2ccc(C3=Nn4c(Cn5nnc6ccccc65)nnc4SC3)cc2)cc1	22.4 µM (active)
O=C(COc1ccc(Cl)cc1)Nc1sc2c(c1C(=O)Nc1cccc(Cl)c1)CCCC2	8.91 µM (active)
Cc1cc(C)nc(S/C=C/C(=O)c2ccccc2)n1	14.1 µM (active)
O=C(/C=C/c1cccnc1)c1ccc([N+](=O)[O-])cc1	3.16 µM (active)
Cc1ccc(O)c(NC(=O)CCS(=O)(=O)c2nc(-c3ccc4c(c3)OCO4)cc(C(F)(F)F)n2)c1	28.2 µM (active)
COc1ccc(/C=C2/C(=O)N(c3ccccc3)N=C2C)cc1Br	inactive
CNc1ccc(Br)cc(C(=O)/C=C/c2cccc(Cl)c2Cl)c1=O	3.55 µM (active)
O=c1[nH]c(/C=C\c2cccc(Cl)c2)nc(O)c1[N+](=O)[O-]	inactive
O=C(/C=C/c1cccc([N+](=O)[O-])c1)c1ccc2c(c1)OCCO2	14.1 µM (active)
CCC(=O)Nc1cccc(C(=O)/C=C/c2cc(Br)ccc2OC)c1	28.2 µM (active)
C[C@@H](NC(=O)OC(C)(C)C)c1nnc(S(=O)(=O)Cc2ccccc2)o1	11.2 µM (active)
CCc1oc2ccccc2c1C(=O)CCN1CCCCC1	3.55 µM (active)
O=S1OC(c2ccccc2)c2cc(Cl)ccc21 (stereo not given)	7.08 µM (active)
CC(=O)N1CC[n+]2c(-c3ccc([N+](=O)[O-])cc3)csc21	7.08 µM (active)
Cc1ccc(NN2C(=O)C=C(c3ccccc3)C2=O)cc1	inactive
COc1ccc(OC)c(-c2c3cc(O)c(=O)cc-3oc3cc(O)c(O)cc23)c1	8.91 µM (active)
